Some test systems named below: NCI-H23 lung; NCI-H226 lung; NCI-H322M lung; HOP-62 NSCLC; NCI-H460 lung; HOP-92 NSCLC; NCI-H522 lung; A549/ATCC NSCLC; 786-0 renal; COLO 205 colon.
Holding throughout (assay): NCI-60 one-dose screen, 48 h (100 = growth as untreated, 0 = no growth, -100 = all killed)
What all share (details): 10 µM unless noted

The panel holds about 83,000 compounds, 20% with a hit somewhere; the sample as a whole holds those more often.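 Cells were grown in 96-well plates and exposed to the test compound at a single concentration for 48 hours; results are reported as percent growth, with values below 10 considered active.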 A number with no mark means an inactive call. Activity calls are given as the source filed them.

The results in this text go back to PubChem BioAssay (NCI).

For `CC[C@H](Nc1cc(C)nc(N)n1)c1nc2cccc(NCc3ccc(C(=O)NO)cc3)c2c(=O)n1-c1ccccc1`, the growth in the test on NCI-H23 lung is -6.84% (active); with NCI-H226 lung, 64.7%; in the test with NCI-H322M lung, 47.7%; in the test on HOP-62 NSCLC, 34.5%; in the test with NCI-H460 lung it was 30.1%; in the test with HOP-92 NSCLC it was -3.07% (active). The growth in the test with NCI-H522 lung was -63.7% (active); in the test with A549/ATCC NSCLC, 60.1%; in the test on 786-0 renal, 44.1%.
`O=c1cc(-c2ccccc2)[nH]c2ccccc12`: the growth in the test on NCI-H23 lung is 39.1%; in the test with NCI-H226 lung it was 70.2%; in the test on NCI-H322M lung, 55.4%; in the test with HOP-62 NSCLC, 49%; in the test on NCI-H460 lung, 13.2%; in the test on HOP-92 NSCLC it was 38.5%. In addition, the growth with NCI-H522 lung was -46.9% (active); in the test with A549/ATCC NSCLC it was 19.1%; in the test on 786-0 renal, 32.3%; in the test on COLO 205 colon, 5.72% (active).
In the case of `CC(=O)OCC1OC(OC2=C(CC=C(Cl)Cl)C(=O)c3ccccc3C2=O)C(OC(C)=O)C(OC(C)=O)C1OC(C)=O` (configuration not stated), the growth was 105% in the test with NCI-H23 lung; 85% in the test with NCI-H226 lung; 102% in the test with NCI-H322M lung; 92.7% in the test with HOP-62 NSCLC; 95.1% in the test with NCI-H460 lung; -9.2% (active) in the test on HOP-92 NSCLC. Also, the growth is 3.88% (active) in the test with NCI-H522 lung, 102% in the test with A549/ATCC NSCLC, 102% in the test with 786-0 renal and 97.6% in the test on COLO 205 colon.
For the molecule `COc1cc(-c2cc(-c3nc4ccc(Cl)cc4[nH]3)[nH]n2)cc(OC)c1OC`, the growth with NCI-H23 lung was 45.5%; in the test with NCI-H226 lung, 18.1%; with NCI-H322M lung, 51.4%; in the test with HOP-62 NSCLC, 40.1%; in the test on NCI-H460 lung, 60.4%; in the test with HOP-92 NSCLC it was 67.2%. The growth in the test with NCI-H522 lung is 45.3%; in the test on A549/ATCC NSCLC it was 50%; in the test on 786-0 renal, 65.1%.
Consider `CC(C)Oc1nc2c(c(=O)n(C)c(=O)n2C)n1C`, for which the growth is 96% in the test on NCI-H23 lung; 97.1% in the test on NCI-H226 lung; 94.4% in the test on NCI-H322M lung; 92.5% in the test with HOP-62 NSCLC; 105% with NCI-H460 lung; 102% in the test with HOP-92 NSCLC. In addition, the figures for the growth with NCI-H522 lung, with A549/ATCC NSCLC and in the test with 786-0 renal were 80.9%, 84.7% and 104%, respectively.
For `COc1ccc(-n2c(C)nc3c(c(C)nn3-c3ccccc3)c2=O)cc1`, the growth with NCI-H23 lung was 18.4%; in the test on NCI-H226 lung, 51.3%; in the test with NCI-H322M lung, 49.9%; in the test with HOP-62 NSCLC, 34.4%; in the test on NCI-H460 lung, 3.74% (active); in the test on HOP-92 NSCLC, 27.6%. Moreover, the growth with NCI-H522 lung is -14% (active); in the test on A549/ATCC NSCLC, 16.3%; in the test on 786-0 renal it was 27.4%.
Take `Clc1cccc(Nc2nc(Nc3cnc4ccccc4c3)c3[nH]cnc3n2)c1`: the growth with NCI-H23 lung was 84.3%; in the test on NCI-H226 lung, 72.3%; in the test with NCI-H322M lung, 89.1%; with HOP-62 NSCLC, 59.9%; with NCI-H460 lung, 61.1%; with HOP-92 NSCLC it was 7.57% (active). For the same molecule, the values for the growth with NCI-H522 lung, in the test on A549/ATCC NSCLC and in the test on 786-0 renal were 61.9%, 74.4% and 109%, respectively.
Turning to `Nc1cc2ccncc2c2ccccc12`, the growth is 67.7% in the test on NCI-H23 lung; 44% in the test on NCI-H226 lung; 61.7% in the test with NCI-H322M lung; 79.6% with HOP-62 NSCLC; 58.2% with NCI-H460 lung; 73.9% in the test on HOP-92 NSCLC. The growth was 98.4% in the test with NCI-H522 lung, 89.4% with A549/ATCC NSCLC and 78.1% in the test on 786-0 renal.
Consider `CC/C(=C(\c1ccccc1)c1ccc(OCCNC)cc1)c1ccccc1`, for which the growth in the test with NCI-H23 lung is -90.5% (active); in the test on NCI-H226 lung, -84.1% (active); in the test on NCI-H322M lung, -99.5% (active); with HOP-62 NSCLC, -64.2% (active); in the test on NCI-H460 lung, -71.3% (active); with HOP-92 NSCLC it was -85.6% (active). The growth with NCI-H522 lung was -74.9% (active); in the test with A549/ATCC NSCLC it was -39.2% (active); in the test on 786-0 renal, -92.7% (active).
As for `CCOC(=O)c1c2c(n3ccc(NC(=O)CCN(CC)CC)cc13)C(=O)c1ncccc1C2=O`, the growth in the test on NCI-H23 lung is 0.0285% (active); with NCI-H226 lung, 75.1%; in the test with NCI-H322M lung, 73.4%; in the test with HOP-62 NSCLC, 31.4%; with NCI-H460 lung, -20.4% (active); in the test with HOP-92 NSCLC, 82.1%. The growth in the test with NCI-H522 lung is 6.16% (active); with A549/ATCC NSCLC, 36.2%; in the test with 786-0 renal, 50.1%.
As for `CC(=O)Nc1ccc2c(c1)c(NC(C)=O)nn2C(=O)Nc1ccc(Cc2ccccc2)cc1`, the growth was 26.8% with NCI-H23 lung; 62.7% in the test on NCI-H226 lung; 75.1% in the test with NCI-H322M lung; 44.3% in the test on HOP-62 NSCLC; 76.4% in the test with NCI-H460 lung; -42.8% (active) in the test on HOP-92 NSCLC. Further, the growth in the test on NCI-H522 lung was 76.3%; in the test with A549/ATCC NSCLC it was 92.1%; in the test with 786-0 renal, 67.9%.
On to `C#Cc1nc(Nc2cc(C)[nH]n2)c2ccccc2n1`, for which the growth is -19.4% (active) with NCI-H23 lung; -63.3% (active) in the test with NCI-H226 lung; -18.2% (active) in the test with NCI-H322M lung; -61.2% (active) in the test on HOP-62 NSCLC; -36.7% (active) in the test with NCI-H460 lung; -46.3% (active) in the test with HOP-92 NSCLC. The growth in the test with NCI-H522 lung was -72.7% (active); in the test with A549/ATCC NSCLC it was -35.7% (active); in the test with 786-0 renal, -60.7% (active).
On to `C=C1CC[C@@H]2[C@](C)(COC(C)=O)[C@H](OC(C)=O)CC[C@@]2(C)[C@@H]1CC(Nc1ccc(S(=O)(=O)Nc2nc(C)cc(C)n2)cc1)C1=CCOC1=O` (some centres not stated), for which the growth was 84.3% with NCI-H23 lung; 86.7% with NCI-H226 lung; 97.2% in the test with NCI-H322M lung; 103% in the test on HOP-62 NSCLC; 90.3% with NCI-H460 lung; 90.1% in the test with HOP-92 NSCLC. In addition, the growth is 22% with NCI-H522 lung, 65.3% in the test on A549/ATCC NSCLC and 103% with 786-0 renal.
Regarding `C=C1CC[C@@H]2[C@](C)(COC(C)=O)[C@H](OC(C)=O)CC[C@@]2(C)[C@@H]1CC(Nc1ccc(S(=O)(=O)Nc2ccc(Cl)nn2)cc1)C1=CCOC1=O` (some centres not stated), the growth in the test on NCI-H23 lung is 58.2%; in the test on NCI-H226 lung, -10% (active); in the test on NCI-H322M lung, 57%; in the test on HOP-62 NSCLC, 47.9%; in the test with NCI-H460 lung, 14.5%; in the test with HOP-92 NSCLC it was 69.8%. The values for the growth in the test with NCI-H522 lung, in the test on A549/ATCC NSCLC and in the test with 786-0 renal were -34.5% (active), 61.6% and 58.8%, respectively.
On to `O=C(/C=C/c1cccc(Br)c1)c1ccccc1`, for which the growth in the test on NCI-H23 lung is 98.7%; in the test with NCI-H226 lung it was 92.8%; in the test with NCI-H322M lung it was 97.7%; in the test with HOP-62 NSCLC, 70%; in the test on NCI-H460 lung, 104%; in the test on HOP-92 NSCLC, 79%. Besides, the figures for the growth with NCI-H522 lung, in the test on A549/ATCC NSCLC and in the test with 786-0 renal were 64.1%, 72.7% and 72.3%, respectively.
